The record followed here is PubChem BioAssay (Tox21).

A short description of assay [1]: qHTS assay for small molecules that induce genotoxicity in human embryonic kidney cells expressing luciferase-tagged ATAD5 (AID 651632). Further: nearly all actives have a fitted effect of over 15% in size. The procedure, abridged: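 HEK293T cells carrying a luciferase reporter tagged to ATAD5 were exposed to compound or DMSO vehicle for 16 hr at 37C, 5% CO2. Amplite was added, and after 30 min at room temperature luciferase activity was read as a marker of ATAD5 induction.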
On the technique in general: In qHTS, concentration-response curves come from the screen itself.

Assay [2] can be described thus: qHTS assay for small molecule agonists of the p53 signaling pathway - cell viability (AID 651633; calls by dose curve; further: nearly all actives have a fitted effect of over 30% in size; further: potency means the concentration at half of the fitted maximal effect). In a few lines: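 p53RE-bla cells, seeded at 4,000 per well and rested 5 h at 37 C/5% CO2, received compounds in DMSO for 16 h at 37 C. CellTiter-Glo was then added, and luminescence was read after 30 min at room temperature to gauge cytotoxicity.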
Assay [3] is described as follows: qHTS assay for small molecules that induce genotoxicity in human embryonic kidney cells expressing luciferase-tagged ATAD5 - cell viability (AID 651634; calls by dose curve; further: nearly all actives have a fitted effect of over 25% in size; further: potency means the concentration at half of the fitted maximal effect). The procedure, abridged: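 HEK293T cells expressing luciferase-tagged ATAD5 were exposed to compound or DMSO for 15.5 hr at 37C, 5% CO2. Viability was then read as live-cell protease activity by CellTiter-Fluor fluorescence after 30 min at 37C.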

A short description of assay [4]: qHTS assay for small molecule disruptors of the mitochondrial membrane potential - cell viability (AID 720634; calls by dose curve; further: nearly all actives have a fitted effect of over 20% in size; further: potency means the concentration at half of the fitted maximal effect). In a few lines: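 HepG2 cells seeded overnight at 37 C, then exposed to compound or DMSO for 1 hr at 37 C, 5% CO2. m-MPI dye added, then CellTiter-Glo for 30 min at room temperature; viability read as ATP luminescence.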
Assay [5] can be described thus: qHTS assay for small molecule disruptors of the mitochondrial membrane potential (AID 720635). Further: potency means the concentration at half of the fitted maximal effect. In a few lines:
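HepG2 cells (2,000/well) attached overnight at 37C, then took compound for 1 hr at 37C, 5% CO2. Mito-MPS dye was added for 30 min; fluorescence was read at 490/535 nm (monomers) and 540/590 nm (aggregates).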

A short description of assay [6]: qHTS assay to test for compound auto fluorescence at 590 nm (red) in HepG2 cells (AID 720674). The procedure, abridged:
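Rose Bengal sodium served as the red fluorophore standard. HepG2 monolayers (overnight attachment, MEM with 10% FBS) were exposed to test compounds for 1 hr at 37 C and read at Ex 540/Em 590 nm.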

A short description of assay [7]: qHTS assay to test for compound auto fluorescence at 535 nm (green) in HepG2 cells (AID 720675).
Assay [8] can be described thus: qHTS assay to test for compound auto fluorescence at 460 nm (blue) in HEK293 cells (AID 720678). The procedure, abridged:
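Intrinsic compound fluorescence is recorded in live HEK293 cultures after overnight incubation at 37C, 5% CO2, using excitation 405 nm and emission 460 nm. Values are referenced to triamterene.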

A short description of assay [9]: qHTS assay to test for compound auto fluorescence at 590 nm (red) in HEK293 cells (AID 720679). The procedure, abridged:
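Red autofluorescence, HEK293 cells: 2,000 cells/well; attach 4-5 hr 37C; add 23 nL cpd or DMSO; incubate o/n 37C 5% CO2; read Ex540/Em590; Rose Bengal sodium reference.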

Assay [10] is described as follows: qHTS assay to test for compound auto fluorescence at 535 nm (green) in HEK293 cells (AID 720680).
Assay [11] can be described thus: qHTS assay to test for compound auto fluorescence at 460 nm (blue) in HEK293 cell free culture (AID 720681). In a few lines:
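Test compounds were pinned into cell-free culture medium (DMEM with 10% FBS) and fluorescence was read directly at Ex/Em 405/460 nm. Signals were expressed as fluorescence equivalents of triamterene, with DMSO vehicle as control.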

The nature of assay [12]: qHTS assay to test for compound auto fluorescence at 535 nm (green) in HEK293 cell free culture (AID 720682). In a few lines: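 Cell-free medium (DMEM, 10% FBS) receives compound or DMSO by pintool. Plate read directly at Ex 485/Em 535 nm. Signal converted to fluorescein equivalency.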
Assay [13] can be described thus: qHTS assay to test for compound auto fluorescence at 590 nm (red) in HEK293 cell free culture (AID 720683). The procedure, abridged: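 Tox21 10K library compounds were pinned into cell-free DMEM with 10% FBS and fluorescence was read at excitation 540 nm. Activity is expressed as Rose Bengal sodium equivalency.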
Assay [14] in a line: qHTS assay to test for compound auto fluorescence at 590 nm (red) in HepG2 cell free culture (AID 720684). The procedure, abridged: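 Red fluorescence (540 nm excitation, 590 nm emission) was measured after compound transfer into cell-free MEM supplemented with 10% FBS. Values are equivalencies against Rose Bengal sodium.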
Assay [15] can be described thus: qHTS assay to test for compound auto fluorescence at 460 nm (blue) in HepG2 cell free culture (AID 720685). The procedure, abridged: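 Compound (23 nL) or DMSO pinned into cell-free MEM with 10% FBS; blue fluorescence read at 405/460 nm excitation/emission, expressed as auto-fluorescence equivalency to triamterene.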
Assay [16] in a line: qHTS assay to test for compound auto fluorescence at 535 nm (green) in HepG2 cell free culture (AID 720686).
A short description of assay [17]: qHTS assay to test for compound auto fluorescence at 460 nm (blue) in HepG2 cells (AID 720687). In a few lines: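 Cells (2,000/well in MEM with 10% FBS) attached overnight at 37 C, then were exposed to compound or DMSO for 1 hr at 37 C, 5% CO2. Fluorescence read at Ex/Em 405/460 nm, expressed as triamterene-equivalent signal.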
Assay [18] has as its target Glucocorticoid receptor (Homo sapiens) (UniProt P04150). The experiment in a line: qHTS assay to identify small molecule agonists of the glucocorticoid receptor (GR) signaling pathway (AID 720691; active means well fitted activation curve with a large enough effect in the signal ratio in the repeat runs, not every such curve was filed as active; the % refers to the signal ratio; further: potency means the concentration at half of the fitted maximal effect). Particulars: GR-bla HeLa, beta-lactamase reporter ratio, 18 h; activation: at 62.4 µM (top of the series). The procedure, abridged:
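GR-bla HeLa cells (beta-lactamase reporter under glucocorticoid response element) were plated 4 h at 37 C/5% CO2, given compounds in DMSO, and incubated 18 h at 37 C. LiveBLAzer B/G FRET substrate was added for 2 h at room temperature, then fluorescence intensity read.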

Assay [19] in a line: qHTS assay for small molecule agonists of the p53 signaling pathway (AID 651631; calls by dose curve; further: potency means the concentration at half of the fitted maximal effect; nearly all actives have a fitted effect of over 15% in size). In a few lines: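 p53RE-bla HCT-116 cells; compounds 16 h, 37 °C; LiveBLAzer B/G FRET substrate 2 h RT; fluorescence intensity read-out, qHTS format.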
Assay [20] addresses Glucocorticoid receptor (Homo sapiens) (UniProt P04150). Put plainly: qHTS assay to identify small molecule antagonists of the glucocorticoid receptor (GR) signaling pathway (AID 720692; active means well fitted inhibition curve with a large enough effect in the signal ratio in the repeat runs, not every such curve was filed as active; the % refers to the signal ratio; further: potency means the concentration at half of the fitted maximal effect). In a few lines: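 GR-bla HeLa cells (beta-lactamase reporter under glucocorticoid response element) were pre-plated 4 h at 37 C, treated with compounds plus 5 nM dexamethasone (final) for 18 h, then read by LiveBLAzer B/G FRET fluorescence after 2 h.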

Inconclusive results are not listed. The source made the active and inactive calls. Unless noted, the call rests on the fitted dose curve; in most records, active means well fitted curve in the direction sought with a large enough effect in the repeat runs; inconclusive means weak or mixed curves; inactive means no such curve, though single readings can be large; an effect the other way counts as inactive or inconclusive.

Glucocorticoid receptor (Homo sapiens), sequence (P04150 whole entry, looked up): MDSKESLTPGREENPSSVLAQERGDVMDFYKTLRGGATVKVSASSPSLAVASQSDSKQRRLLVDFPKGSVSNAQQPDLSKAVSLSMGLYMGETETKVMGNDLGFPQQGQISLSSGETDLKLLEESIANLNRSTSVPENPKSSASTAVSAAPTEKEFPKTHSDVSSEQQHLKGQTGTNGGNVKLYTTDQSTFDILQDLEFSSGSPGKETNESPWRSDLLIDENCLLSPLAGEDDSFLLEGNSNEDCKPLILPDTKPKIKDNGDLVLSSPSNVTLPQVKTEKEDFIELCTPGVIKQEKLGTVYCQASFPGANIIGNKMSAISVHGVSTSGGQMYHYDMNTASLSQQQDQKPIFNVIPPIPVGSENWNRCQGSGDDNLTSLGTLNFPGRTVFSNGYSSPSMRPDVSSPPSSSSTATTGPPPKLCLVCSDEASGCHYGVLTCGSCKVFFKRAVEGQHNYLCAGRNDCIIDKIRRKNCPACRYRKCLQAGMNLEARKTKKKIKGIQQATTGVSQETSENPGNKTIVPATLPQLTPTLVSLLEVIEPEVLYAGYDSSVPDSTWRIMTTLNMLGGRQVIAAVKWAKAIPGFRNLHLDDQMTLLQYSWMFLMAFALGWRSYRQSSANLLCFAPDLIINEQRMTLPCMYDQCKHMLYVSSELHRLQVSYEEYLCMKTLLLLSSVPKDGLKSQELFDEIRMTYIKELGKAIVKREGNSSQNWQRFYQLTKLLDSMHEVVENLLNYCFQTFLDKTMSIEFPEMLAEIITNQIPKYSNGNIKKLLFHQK

On to `CCOC(=O)O[C@]1(C(=O)OCCl)CC[C@H]2[C@@H]3CCC4=CC(=O)C=C[C@]4(C)[C@H]3[C@@H](O)C[C@@]21C`, for which the Potency entry in [1], in assay [2], in [3], in assay [4], in assay [5] and in assay [6] was “inactive” in each case. The Potency result in assay [7], in assay [8], in assay [9], in assay [11], in assay [13] and in assay [14] was “inactive” each time. Besides, the Potency entry in assay [15], in [16] and in assay [17] was “inactive” throughout. The result in [10] and in assay [12] was inactive. Also, in [18], the Potency is 0.0756 µM (active).
Take `O=C(NOCC1CC1)c1ccc(F)c(F)c1Nc1ccc(I)cc1Cl`: the Potency was 11.9 µM (active) in assay [19], 23.7 µM (active) in [2], 8.41 µM (active) in assay [5] and 10.7 µM (active) in [20]. In addition, the Potency entry in [3], in [6], in assay [7], in [8], in assay [9] and in [13] was “inactive” in each case. The Potency entry in [14], in assay [15] and in assay [17] was “inactive” throughout. The compound was classed as inactive in assay [10].
With `CCCCCCCCS(=O)C(C)Cc1ccc2c(c1)OCO2` (stereo unspecified), the Potency result in assay [1], in assay [2], in [3], in assay [4], in [5] and in [6] was “inactive” each time. For the same compound, the Potency result in [7], in assay [8], in [9], in assay [11], in assay [13] and in assay [14] was “inactive” throughout. Moreover, the Potency result in assay [16], in [17] and in [18] was “inactive” each time. Further, the outcome in assay [10] and in assay [12] was inactive.
With `CCCCCCCCOC(=O)c1ccc(O)cc1`, the Potency entry in assay [1], in assay [2], in assay [3], in assay [6], in assay [7] and in [8] was “inactive” in each case. For the same compound, the Potency result in assay [9], in [11], in [13], in assay [15] and in assay [17] was “inactive” throughout. In addition, the Potency in [4] is 24.3 µM (active); in assay [5], 17.2 µM (active). Besides, the compound was called inactive in assay [10] and in [12].
Turning to `NNc1nc(-c2ccc(N)cc2)cs1`, the Potency entry in [1], in [2], in assay [4], in assay [6], in assay [7] and in assay [8] was “inactive” in each case. Also, the Potency entry in [9], in [11], in assay [13], in [14], in assay [15] and in assay [16] was “inactive” in each case. Moreover, the Potency entry in assay [17] is “inactive”. Besides, the figures for the Potency in [3] and in [5] were 24.3 µM (active) and 0.0545 µM (active), respectively. For the same compound, in [10], the compound was classed as inactive.
Regarding `CCc1cc(SCc2sc(-c3ccc(C(F)(F)F)cc3)nc2CN2CCN(c3ccc(OC)cc3)CC2)ccc1OCC(=O)O`, the Potency entry in assay [1], in assay [4], in [6], in [8], in assay [9] and in assay [11] was “inactive” throughout. The Potency result in assay [13], in [14], in assay [15], in [16] and in [17] was “inactive” in each case. For the same compound, the Potency in assay [2] is 9.69 µM (active); in assay [3] it was 48.6 µM (active); in assay [5] it was 19.3 µM (active). The call in assay [10] and in assay [12] was inactive.
